Active and inactive are the calls of the source. How the source made its calls: active means hit-call score of the fitted dose curve at least 0.9, where 1 is the maximum; inactive means score below 0.9.
Assays:
Details in all cases: mRNA level, 48 h; actives raise or lower the signal
[1] = read-out: ABC Transporter (ABCB1), ABCB1 (gene 5243); assay: LTEA_HepaRG_ABCB1: Life Technologies and Expression Analysis (LTEA) Assay for ABC Transporter (ABCB1) using HepaRG (AID 2283460)
Outline: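 Human liver HepaRG line treated 48 h with up to 100 uM compound (eight half-log points, 0.5% DMSO); ABCB1 mRNA change fitted bidirectionally against DMSO controls.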

[2] = read-out: growth arrest and DNA damage 45 (GADD45B), GADD45B (gene 4616); assay: LTEA_HepaRG_GADD45B: Life Technologies and Expression Analysis (LTEA) Assay for growth arrest and DNA damage 45 (GADD45B) using HepaRG (AID 2283461)
Outline: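 HepaRG, ~100,000 cells/well, 48 h plating; serum-free induction medium; cpd 100 uM top, half-log x8, 0.5% DMSO, duplicate, 48 h; lysis in RLT, RNA isolation, qRT-PCR; norm ACTB/GAPDH/POLR2A; bidirectional fit vs DMSO.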

[3] = read-out: ABC Transporter (ABCC3), ABCC3 (gene 8714); assay: LTEA_HepaRG_ABCC3: Life Technologies and Expression Analysis (LTEA) Assay for ABC Transporter (ABCC3) using HepaRG (AID 2283462)
Outline: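 Human HepaRG, 48 h dosing, 8-pt half-log series from 100 uM, 0.5% DMSO vehicle, duplicates. ABCC3 mRNA by TaqMan qRT-PCR, housekeeping-normalized; bidirectional curve fit vs DMSO.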

[4] = read-out: ABC Transporter (ABCB11), ABCB11 (gene 8647); assay: LTEA_HepaRG_ABCB11: Life Technologies and Expression Analysis (LTEA) Assay for ABC Transporter (ABCB11) using HepaRG (AID 2283463)
Outline: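 Using HepaRG cultures held in 0.5% DMSO, chemicals were tested at half-log dilutions from 100 uM for 48 h. Induction or suppression of ABCB11 mRNA, normalized to ACTB, GAPDH and POLR2A, was fitted bidirectionally against vehicle.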

[5] = read-out: ABC Transporter (ABCC2), ABCC2 (gene 1244); assay: LTEA_HepaRG_ABCC2: Life Technologies and Expression Analysis (LTEA) Assay for ABC Transporter (ABCC2) using HepaRG (AID 2283464)
Outline: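 HepaRG, 48 h post-plating; serum-free induction medium; cpd 8-pt, 100 uM top, half-log, 0.5% DMSO, duplicate, 48 h. Readout: ABCC2 mRNA by qRT-PCR, norm. ACTB/GAPDH/POLR2A. Bidirectional fit vs DMSO baseline.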

[6] = read-out: Broad substrate specificity ATP-binding cassette transporter ABCG2 (Homo sapiens) (UniProt Q9UNQ0); assay: LTEA_HepaRG_ABCG2: Life Technologies and Expression Analysis (LTEA) Assay for ABC Transporter (ABCG2) using HepaRG (AID 2283465)
Outline: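 Gene expression of ABCG2 in HepaRG liver cells is quantified by qRT-PCR following 48 h exposure across an eight-point series topping at 100 uM. Values come from bidirectional fitting relative to DMSO vehicle.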

[7] = read-out: ATP-citrate lyase (ACLY), ACLY (gene 47); assay: LTEA_HepaRG_ACLY: Life Technologies and Expression Analysis (LTEA) Assay for ATP-citrate lyase (ACLY) using HepaRG (AID 2283466)
Outline: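 ACLY expression changes in human HepaRG liver cells are quantified by qRT-PCR after 48 h exposure to test chemicals (maximum 100 uM, half-log steps). Values are fitted in both directions relative to 0.5% DMSO vehicle.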

[8] = read-out: Peroxisomal acyl-coenzyme A oxidase 1 (ACOX1) gene, ACOX1 (gene 51); assay: LTEA_HepaRG_ACOX1: Life Technologies and Expression Analysis (LTEA) Assay for Peroxisomal acyl-coenzyme A oxidase 1 (ACOX1) gene using HepaRG (AID 2283467)
Outline: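 Human HepaRG hepatic cultures, 48 h treatment with test chemicals up to 100 uM. ACOX1 expression read by qRT-PCR relative to 0.5% DMSO vehicle.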

[9] = read-out: Alkaline Phosphatase, Placental (ALPP) gene, ALPP (gene 250); assay: LTEA_HepaRG_ALPP: Life Technologies and Expression Analysis (LTEA) Assay for Alkaline Phosphatase, Placental (ALPP) gene using HepaRG (AID 2283468)
Outline: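 HepaRG, 48 h plating then 48 h dosing, serum-free induction medium, 0.5% DMSO. 8 conc, half-log, max 100 uM, duplicates. Endpoint: ALPP transcript by qRT-PCR, housekeeping-normalized; gain or loss fitted vs DMSO.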

[10] = read-out: Bcl-2 (BAD) gene, BAD (gene 572); assay: LTEA_HepaRG_BAD: Life Technologies and Expression Analysis (LTEA) Assay for Bcl-2 (BAD) gene using HepaRG (AID 2283469)
Outline: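 Activity values reflect up- or down-regulation of BAD mRNA in human HepaRG hepatic cells treated 48 h in serum-free medium, with eight-point half-log dosing capped at 100 uM and 0.5% DMSO vehicle.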

[11] = read-out: Bcl-2 (BAX) gene, BAX (gene 581); assay: LTEA_HepaRG_BAX: Life Technologies and Expression Analysis (LTEA) Assay for Bcl-2 (BAX) gene using HepaRG (AID 2283470)
Outline: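 Human HepaRG cells treated in duplicate for 48 h across eight concentrations (max 100 uM, 0.5% DMSO); BAX expression measured by qRT-PCR.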

[12] = read-out: adenosine kinase (ADK) gene, ADK (gene 132); assay: LTEA_HepaRG_ADK: Life Technologies and Expression Analysis (LTEA) Assay for adenosine kinase (ADK) gene using HepaRG (AID 2283471)
Outline: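 Read-out is ADK transcript level measured by qRT-PCR and normalised to three housekeeping genes. Cells are human HepaRG, dosed for 48 h at up to 100 uM in 0.5% DMSO. Gain or loss of signal is fitted against DMSO controls.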

[13] = read-out: Alpha-fetoprotein (AFP) gene, AFP (gene 174); assay: LTEA_HepaRG_AFP: Life Technologies and Expression Analysis (LTEA) Assay for Alpha-fetoprotein (AFP) gene using HepaRG (AID 2283472)
Outline: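 Measures AFP mRNA change in HepaRG after 48 h chemical exposure (8 half-log concentrations, highest 100 uM, 0.5% DMSO). Fold change relative to DMSO, fitted in both directions.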

BCL2L11 (gene 10018) = assay: LTEA_HepaRG_BCL2L11: Life Technologies and Expression Analysis (LTEA) Assay for Bcl-2 (BCL2L11) gene using HepaRG (AID 2283473)
Outline: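 Read-out is BCL2L11 transcript level by qRT-PCR, normalized to three housekeeping genes and fitted bidirectionally against 0.5% DMSO vehicle. HepaRG cells received chemicals for 48 h in serum-free induction medium, 100 uM down in half-log dilutions.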

[14] = read-out: Apolipoprotein A-V (APOA5) gene, APOA5 (gene 116519); assay: LTEA_HepaRG_APOA5: Life Technologies and Expression Analysis (LTEA) Assay for Apolipoprotein A-V (APOA5) gene using HepaRG (AID 2283474)
Outline: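 Readout is APOA5 transcript level by qRT-PCR on Fluidigm dynamic arrays, normalized to three housekeeping genes. HepaRG cultures received chemicals for 48 h at up to 100 uM (half-log steps, 0.5% DMSO), with gain or loss scored relative to DMSO.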

[15] = read-out: Apoptosis regulator Bcl-2 (Homo sapiens) (UniProt P10415); assay: LTEA_HepaRG_BCL2: Life Technologies and Expression Analysis (LTEA) Assay for Bcl-2 gene using HepaRG (AID 2283475);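 further: BCL2 transcript by TaqMan qRT-PCR normalised to ACTB GAPDH and POLR2A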
Outline: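 Each chemical was tested in duplicate on HepaRG cultures held in serum-free induction medium for 48 h, highest concentration 100 uM with half-log dilutions. Transcript levels came from multiplexed qRT-PCR, normalised to housekeeping genes; activity was scored in either direction relative to DMSO.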

[16] = read-out: Bcl-2 (BID) gene, BID (gene 637); assay: LTEA_HepaRG_BID: Life Technologies and Expression Analysis (LTEA) Assay for Bcl-2 (BID) gene using HepaRG (AID 2283476)
Outline: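 Assay used HepaRG hepatic cells treated 48 h in serum-free medium with half-log dilutions from 100 uM. Endpoint: BID mRNA, qRT-PCR, normalized to ACTB/GAPDH/POLR2A.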

Caspase-3 (Homo sapiens) = Caspase-3 (Homo sapiens) (UniProt P42574); assay: LTEA_HepaRG_CASP3: Life Technologies and Expression Analysis (LTEA) Assay for cysteine-aspartic acid protease (CASP3) using HepaRG (AID 2283477)
Sequence of Caspase-3 (Homo sapiens) (P42574 whole entry, looked up): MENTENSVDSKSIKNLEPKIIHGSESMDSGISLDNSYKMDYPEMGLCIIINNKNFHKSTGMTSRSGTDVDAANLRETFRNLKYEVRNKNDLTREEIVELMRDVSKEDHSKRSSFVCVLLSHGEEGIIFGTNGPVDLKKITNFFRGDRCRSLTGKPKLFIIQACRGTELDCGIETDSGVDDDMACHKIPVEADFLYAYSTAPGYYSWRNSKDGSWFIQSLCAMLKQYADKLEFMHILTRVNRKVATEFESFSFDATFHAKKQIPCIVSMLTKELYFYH
Outline: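 Read-out is CASP3 mRNA level by TaqMan qRT-PCR in human HepaRG cells after 48 h chemical exposure. Eight half-log concentrations topping at 100 uM were tested in 0.5% DMSO; gain or loss was fitted relative to DMSO.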

[17] = read-out: Cytochrome P450 (CYP24A1), CYP24A1 (gene 1591); assay: LTEA_HepaRG_CYP24A1: Life Technologies and Expression Analysis (LTEA) Assay for Cytochrome P450 (CYP24A1) using HepaRG (AID 2283478)
Outline: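 HepaRG, 48 h chemical exposure, 8-pt half-log CRC from 100 uM, 0.5% DMSO vehicle, duplicates. Endpoint: CYP24A1 mRNA by Fluidigm TaqMan qRT-PCR, normalized ACTB/GAPDH/POLR2A; gain/loss fit vs DMSO.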

[18] = read-out: Cytochrome P450 (CYP1A2), CYP1A2 (gene 1544); assay: LTEA_HepaRG_CYP1A2: Life Technologies and Expression Analysis (LTEA) Assay for Cytochrome P450 (CYP1A2) using HepaRG (AID 2283479)
Outline: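 CYP1A2 transcript induction or loss, quantified by Fluidigm qRT-PCR against three housekeeping genes, was fitted bidirectionally against 0.5% DMSO controls. Human HepaRG cells received eight half-log concentrations from 100 uM over 48 h.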

Measured: AC50

Sequence of Broad substrate specificity ATP-binding cassette transporter ABCG2 (Homo sapiens) (Q9UNQ0 whole entry, looked up): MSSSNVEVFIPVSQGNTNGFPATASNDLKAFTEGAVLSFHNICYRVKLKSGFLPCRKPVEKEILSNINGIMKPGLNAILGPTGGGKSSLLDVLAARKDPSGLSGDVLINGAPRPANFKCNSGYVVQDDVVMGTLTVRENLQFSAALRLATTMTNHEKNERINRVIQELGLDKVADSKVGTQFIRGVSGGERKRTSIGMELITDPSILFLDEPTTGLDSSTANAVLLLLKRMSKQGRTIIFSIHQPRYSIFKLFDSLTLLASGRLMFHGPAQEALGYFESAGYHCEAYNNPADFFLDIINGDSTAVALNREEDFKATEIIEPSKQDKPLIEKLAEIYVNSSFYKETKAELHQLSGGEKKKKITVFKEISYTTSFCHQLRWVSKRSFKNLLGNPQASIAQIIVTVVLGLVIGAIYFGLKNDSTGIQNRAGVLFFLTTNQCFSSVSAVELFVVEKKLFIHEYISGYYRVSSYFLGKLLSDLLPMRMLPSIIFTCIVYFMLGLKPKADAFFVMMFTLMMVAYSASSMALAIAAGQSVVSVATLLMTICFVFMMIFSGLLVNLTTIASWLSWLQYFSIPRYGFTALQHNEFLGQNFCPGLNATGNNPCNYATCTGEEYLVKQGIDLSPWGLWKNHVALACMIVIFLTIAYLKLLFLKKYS
Sequence of Apoptosis regulator Bcl-2 (Homo sapiens) (P10415 whole entry, looked up): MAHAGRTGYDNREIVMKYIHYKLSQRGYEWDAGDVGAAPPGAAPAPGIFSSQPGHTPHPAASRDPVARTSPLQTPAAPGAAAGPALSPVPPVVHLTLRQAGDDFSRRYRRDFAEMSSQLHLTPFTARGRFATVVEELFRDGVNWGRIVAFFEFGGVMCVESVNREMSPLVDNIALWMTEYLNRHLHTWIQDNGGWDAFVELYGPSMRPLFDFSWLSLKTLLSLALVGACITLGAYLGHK

CCNP(=S)(OC)O/C(C)=C/C(=O)OC(C)C (stereo not given)
active: [1] 13 µM | [5] 13.1 µM | [6] 13.6 µM | [7] 67 µM | [18] 18 µM
inactive: [2] | [3] | [4] | [8] | [9] | [10] | [11] | [12] | [13] | BCL2L11 (gene 10018) | [14] | [15] | [16] | Caspase-3 (Homo sapiens) | [17]

Nc1c(Cl)c(Cl)nc(C(=O)O)c1Cl
inactive: [1] | [2] | [3] | [4] | [5] | [6] | [7] | [8] | [9] | [10] | [11] | [12] | [13] | BCL2L11 (gene 10018) | [14] | [15] | [16] | Caspase-3 (Homo sapiens) | [17]
active: [18] 50 µM

C=C(C)CN(CC)c1c([N+](=O)[O-])cc(C(F)(F)F)cc1[N+](=O)[O-]
active: [18] 33 µM
inactive: [1] | [2] | [3] | [4] | [5] | [6] | [7] | [8] | [9] | [10] | [11] | [12] | [13] | BCL2L11 (gene 10018) | [14] | [15] | [16] | Caspase-3 (Homo sapiens) | [17]

CC1(C)C(C(=O)OC(C#N)c2cccc(Oc3ccccc3)c2)C1(C)C (stereo not given)
active: [18] 39.6 µM
inactive: [1] | [2] | [3] | [4] | [5] | [6] | [7] | [8] | [9] | [10] | [11] | [12] | [13] | BCL2L11 (gene 10018) | [14] | [15] | [16] | Caspase-3 (Homo sapiens) | [17]

Cc1nc(N(C)C)nc(OC(=O)N(C)C)c1C
inactive: [2] | [3] | [4] | [5] | [6] | [7] | [8] | [9] | [10] | [11] | [12] | [13] | BCL2L11 (gene 10018) | [14] | [15] | [16] | Caspase-3 (Homo sapiens) | [18]
active: [1] 9.92 µM | [17] 92.4 µM

Source: PubChem BioAssay (EPA / NIEHS)
